From PubChem BioAssay AID1851 (National Center for Advancing Translational Sciences (NCATS), 2009) come the findings set out here.

About 5,800 (36%) of roughly 16,000 compounds were called active. Another 23% or so got no clear call; they are omitted. Calls follow the shape of the dose curve; as a rule, active = well fitted curve in the direction sought with a large enough effect; inconclusive = small, poorly fitted or top-dose-only effect, or effect the other way; inactive = no such curve, though single readings can be large or run the other way. This is one part of the list.
% is scaled to controls: 0 for no effect and ±100 for the full control effect.

This experiment deals with Cytochrome P450 2C19 (Homo sapiens) (UniProt P33261). As to the kind of experiment: Cytochrome panel assay with activity outcomes. To be noted: recombinant CYP, pro-luciferin dealkylation, luminescence, p450-cyp2c19; series mostly up to 57.1 µM; activity, negative = inhibition: at the top concentration.
Cytochrome P450 2C19 (Homo sapiens), sequence (P33261 whole entry, looked up): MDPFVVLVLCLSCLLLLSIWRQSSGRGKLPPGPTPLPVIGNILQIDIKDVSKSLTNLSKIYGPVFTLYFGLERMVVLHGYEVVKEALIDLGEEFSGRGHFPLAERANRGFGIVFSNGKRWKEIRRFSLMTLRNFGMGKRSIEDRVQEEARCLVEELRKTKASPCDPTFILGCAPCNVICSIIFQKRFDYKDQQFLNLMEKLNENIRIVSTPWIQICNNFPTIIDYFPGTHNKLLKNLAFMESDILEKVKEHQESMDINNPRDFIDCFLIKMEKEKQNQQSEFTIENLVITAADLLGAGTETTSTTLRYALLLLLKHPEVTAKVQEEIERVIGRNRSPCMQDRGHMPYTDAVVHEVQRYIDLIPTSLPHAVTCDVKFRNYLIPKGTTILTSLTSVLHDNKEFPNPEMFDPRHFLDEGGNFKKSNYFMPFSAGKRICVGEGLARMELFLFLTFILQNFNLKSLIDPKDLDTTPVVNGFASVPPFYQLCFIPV
Regarding `CN(C)c1ncc2nc(-c3ccccc3)c(=O)n(CCc3ccccc3)c2n1`, the “activity, negative = inhibition” value was -43.1% (inactive).

For `COc1cccc(=O)c2c(C)n(-c3cc(C)cc(C)c3)c(C)c12`, the AC50 was 1 µM (active). Take `CCOc1cc(-c2noc(N)c2C#N)cc(OCC)c1OCC`: the AC50 is 15.8 µM (active).

Take `N#Cc1c(NC(=O)C2CC(c3ccccc3Cl)=NO2)sc2c1CCC2` (configuration not stated): the AC50 is 2 µM (active).

For the molecule `COc1ccc(C(=O)N2CCC[C@@]3(CCN(Cc4ccc(C#N)cc4)C3)C2)cc1`, the “activity, negative = inhibition” value was -8.34% (inactive).

In the case of `CC(C)C(=O)Nc1cc2c(cc1C(=O)c1ccccc1)OCCO2`, the “activity, negative = inhibition” value was -89.4% (inactive).

For the molecule `CCOc1ccc(NC(=O)CCNS(=O)(=O)c2ccc3c(c2)c(=O)n(C)c(=O)n3C)cc1`, the AC50 result is “inactive”.

As to `OCCN=C1CCCc2c1[nH]c1ccc(Br)cc21`, the “activity, negative = inhibition” value was -15.8% (inactive).

Consider `COc1ccc(CNc2nc3nc4c(c(=O)n3[nH]2)CCC4)cc1`, for which the “activity, negative = inhibition” value was -14.3% (inactive).

Turning to `COc1ccc(-c2cc(C(F)(F)F)nc(N3CCCCC3)n2)cc1OC`, the AC50 is 3.16 µM (active).

`CC(C)OC(=O)C(CC(=O)O)N1CCOCC1` (configuration not stated): the “activity, negative = inhibition” value is -11.3% (inactive).

Turning to `CCCCC[C@H](O)c1cccc(OCc2ccc3ccccc3n2)c1`, the AC50 is 6.31 µM (active).

With `OCCNc1ncnc2nc[nH]c12`, the “activity, negative = inhibition” value was 10.2% [at 11.4 µM] (inactive).

For `CN(C)c1ccc(C(c2ccc(N(C)C)cc2)c2ccc([N+](=O)[O-])cc2)cc1`, the activity, negative = inhibition was -36.9% [at 11.4 µM] (inactive).

As for `Cc1ccc(S(=O)(=O)NCC(=O)N(CC(=O)NCc2ccco2)Cc2cccs2)cc1`, the AC50 is 14.1 µM (active).

On to `COc1ccc(C=O)cc1COc1ccc(C)cc1[N+](=O)[O-]`, for which the half-maximal activity concentration (AC50) was 2.24 µM (active).

As to `Cc1snc(SCC(=O)N/N=C(\N)COc2cccc(C(F)(F)F)c2)c1C#N`, the AC50 was 4.47 µM (active).

On to `CCN=C(Nc1cccc(F)c1)SC1CC(=O)N(c2ccc(OC)cc2)C1=O` (configuration not stated), for which the AC50 was 3.98 µM (active).

In the case of `Cc1nn(C(=O)c2cccnc2)c(C)c1Sc1ccc(Br)cc1`, the AC50 is 0.631 µM (active).

Take `CSc1nc(C)cc(Nc2ccc(O)c(CN3CCOCC3)c2)n1`: the activity, negative = inhibition was 52.5% [at 11.4 µM] (inactive).

For `CC(=O)N1CCC2(CCCN(C(c3ccccc3)c3ccccc3)C2)CC1`, the AC50 was 15.8 µM (active).

Regarding `CCNc1ncc2nc(-c3ccc(F)cc3)c(=O)n(CCC#N)c2n1`, the “activity, negative = inhibition” value is -4.86% (inactive).

Consider `COc1cccc(OC)c1OCCCCN1CCCC1`, for which the “activity, negative = inhibition” value is -25.6% (inactive).

For `CCN(CC)C(=O)CSc1nnc(-c2ccco2)n1N`, the “activity, negative = inhibition” value is -20.6% (inactive).

In the case of `COC(=O)c1ccc(C(NC(=O)c2ccccc2)[C@]2(C)C[C@H]2C2CCCCC2)cc1` (some centres not stated), the AC50 was 2.51 µM (active).

`CCOC(=O)C1=C(CN2c3ccccc3CC2C)NC(=O)NC1c1ccccc1` (configuration not stated): the AC50 was 7.08 µM (active).

`O=C(c1ccccc1)c1ccc2nc(-c3ccc(NC(=O)c4ccccc4Br)cc3)[nH]c2c1`: the AC50 was 5.62 µM (active).

In the case of `O=C(CSCc1cccc(Cl)c1)N/N=C/c1ccc(OCC(=O)N2CCCCC2)cc1`, the AC50 is 3.16 µM (active).

For `Cc1cccc(NC(NC(=O)c2cccnc2)C(Cl)(Cl)Cl)c1` (configuration not stated), the AC50 was 2.82 µM (active).

Consider `O=C(CSc1nnc(-c2ccccn2)n1Cc1ccco1)Nc1ccc2c(c1)OCO2`, for which the AC50 is 6.31 µM (active).

On to `CN(C)S(=O)(=O)Oc1cccc(C(=O)Nc2ccccc2Cl)c1`, for which the AC50 was 2.82 µM (active).

On to `CN(C)c1ncnc2ccc(-c3ccccc3C(F)(F)F)cc12`, for which the AC50 was 3.98 µM (active).

On to `O=C(O)/C(=C\c1ccccc1)Cc1ccccc1`, for which the activity, negative = inhibition was -14.2% [at 11.4 µM] (inactive).

`ClC(=Nc1cccc2ccccc12)N(c1ccccc1)c1ccccc1`: the AC50 is 2.51 µM (active).

Consider `Cc1noc(C)c1-c1nc(NCc2cccs2)c2ccccc2n1`, for which the “activity, negative = inhibition” value was -38.6% (inactive).

Take `COC(=O)N1CCC2(CCCN(Cc3ccccc3)C2)CC1`: the “activity, negative = inhibition” value is 2.29% (inactive).

As for `O=[N+]([O-])c1ccc([C@@H](Nc2ccccc2)c2ccc3cccnc3c2O)cc1`, the AC50 is 3.98 µM (active).

As to `CCN(CC)c1ncnc2c1sc1nc(C)cc(C)c12`, the AC50 was 14.1 µM (active).

As for `COc1cccc(-c2nc(NC3CCNCC3)c3ccccc3n2)c1`, the “activity, negative = inhibition” value is 8.48% (inactive).

For orientation: AC50 means the concentration at which the activity in the assay is half-maximal.

For the molecule `O=C(O)c1cccnc1Nc1cccc(C(F)(F)F)c1`, the AC50 entry was “inactive”.

Regarding `C/C(CCN1CCc2nc(-c3ccccc3)c(-c3ccccc3)cc2C1)=N\OC[C@@H](C)[C@H](OCc1ccccc1)C(C)C`, the concentration at half-maximal activity (AC50) is 1.58 µM (active).

Turning to `COc1cccc([C@@H]2Oc3ccc(OC)cc3/C(=N/OC[C@@H](O)COCc3ccco3)[C@@H]2O)c1`, the AC50 was 1.58 µM (active).

In the case of `CCCCOC(=O)c1ccc(O)cc1`, the AC50 was 6.31 µM (active).

In the case of `CCOC(=O)c1ccc(-c2ccc(CO)o2)cc1`, the AC50 was 28.2 µM (active).

For `N/C(CC/C(N)=N/O)=N\O`, the “activity, negative = inhibition” value was 20.3% [at 11.4 µM] (inactive).

As to `CCCn1c(/C=C/c2ccccc2)nc2ccccc21`, the AC50 was 7.94 µM (active).

Consider `COc1ccccc1-c1nnc(NC(C)=O)s1`, for which the “activity, negative = inhibition” value is -11% (inactive).
